Results as given in PubChem BioAssay (EPA / NIEHS).
Activity calls are given as the source filed them. The calls were made as follows: active = hit-call score of the fitted dose curve at least 0.9, where 1 is the maximum; inconclusive = response in the unintended direction; inactive = score below 0.9.

Target: Estrogen receptor (Homo sapiens) (UniProt P03372)
Assay: OT_ER_ERaERa_1440: Odyssey Thera (OT) 24-hour HEK293T Protein-Complementation Assay for Estrogen Receptor-alpha/-alpha Homodimer (AID 2283349);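 also: hits raise fluorescence above DMSO for agonists and antagonists alike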
Method: OT_ER_ERaERa_1440 is a cell-based assay that uses HEK293T, a human kidney cell line, with measurements taken at 24 hours after chemical dosing in a 384-well plate.OT_ER_ERaERa_1440 is one of one assay component(s) measured or calculated from the OT_ER_ERaERa_1440 assay. It is designed to make measurements of protein fragment complementation, a form of binding reporter, as detected with fluorescence intensity signals by Protein-fragment Complementation technology.Data from the assay component OT_ER_ERaERa_1440 was analyzed into 1 assay endpoint. This assay endpoint, OT_ER_ERaERa_1440, was analyzed in the positive analysis fitting direction relative to DMSO as the negative control and baseline of activity. Using a type of binding reporter, measures of receptor for gain-of-signal activity can be used to understand the binding at the pathway-level as they relate to the gene ESR1. Furthermore, this assay endpoint can be referred to as a primary readout, because the performed assay has only produced 1 assay endpoint. To generalize the intended target to other relatable targets, this assay endpoint is annotated to the nuclear receptor intended target family, where the subfamily is steroidal.
Protein-fragment complementation assay, or PCA, is a method for the identification and quantification of protein-protein interactions. In the PCA, the proteins of interest ("bait" and "prey") are each covalently linked to fragments of a third protein (e.g. DHFR, which acts as a "reporter"). Interaction between the bait and the prey proteins brings the fragments of the reporter protein in close proximity to allow them to form a functional reporter protein whose activity can be measured. The OT ER alpha / ER alpha assay is a homodimer PCA of the ligand binding domain (amino acids 310-547) of human ER alpha stably expressed in HEK293T cells. […] Fluorescent signal in the basal state of the assay is very low and is primarily punctuate and cytoplasmic. Modulation of this assay is quantified as an increase in mean fluorescence intensity in the nucleus (for agonists) or in the nucleus and cytoplasm (antagonists) relative to vehicle controls, and can be quantified on a high content imaging device or a laser scanning cytometer. The latter instrument is favored for this assay because of the rapid mode of data acquisition, the ability to acquire data from the entire cell population in a well (as opposed to a fraction of the well on the high content devices) and the larger dynamic range typically achieved with this instrument. To assess sensitivity of the ER alpha/ER alpha LBD assay to ligand, cells were treated with the ER agonist 17 beta-estradiol (E2) in 10-point concentration- response format for 24 hours and monitored response on a laser scanning plate cytometer (Acumen eX3; TTP Lab Tech).

Chain of Estrogen receptor (Homo sapiens) (P03372 whole entry, looked up): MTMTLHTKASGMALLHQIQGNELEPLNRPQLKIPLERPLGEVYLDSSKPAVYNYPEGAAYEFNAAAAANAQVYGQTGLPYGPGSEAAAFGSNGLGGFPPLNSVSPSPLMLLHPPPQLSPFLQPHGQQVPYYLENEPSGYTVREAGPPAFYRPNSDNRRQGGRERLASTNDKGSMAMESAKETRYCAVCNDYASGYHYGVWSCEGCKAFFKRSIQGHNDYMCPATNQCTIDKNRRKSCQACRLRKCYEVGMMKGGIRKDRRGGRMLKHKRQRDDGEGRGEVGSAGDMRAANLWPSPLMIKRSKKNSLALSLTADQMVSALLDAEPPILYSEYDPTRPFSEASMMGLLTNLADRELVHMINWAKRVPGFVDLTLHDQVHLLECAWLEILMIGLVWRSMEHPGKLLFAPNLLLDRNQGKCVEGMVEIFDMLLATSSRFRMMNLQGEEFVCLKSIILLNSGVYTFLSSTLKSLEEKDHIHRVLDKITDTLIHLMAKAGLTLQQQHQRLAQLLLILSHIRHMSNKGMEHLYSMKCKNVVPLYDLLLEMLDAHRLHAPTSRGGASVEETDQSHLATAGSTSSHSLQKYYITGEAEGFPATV

| SMILES | outcome | AC50 |
| --- | --- | --- |
| CC(=O)[O][Hg][c]1ccccc1 | inactive | – |
| CCCCOCCOC(C)=O | inactive | – |
| CC(C)OC(=O)Nc1ccccc1 | inactive | – |
| Cc1ccccc1C(=O)Nc1cccc(OC(C)C)c1 | inactive | – |
| ClC1(Cl)C2(Cl)C3(Cl)C4(Cl)C(Cl)(Cl)C5(Cl)C3(Cl)C1(Cl)C5(Cl)C24Cl (stereo not given) | inactive | – |
| C=CC#N | inactive | – |
| CCC[CH2][Sn]([Cl])([Cl])[Cl] | inactive | – |
| O=C(Nc1ccc2[nH]ccc2c1)c1cc2cc(F)ccc2n1Cc1cccc(F)c1 | inactive | – |
| ClC(Cl)=C(Cl)C(Cl)=C(Cl)Cl | inactive | – |
| CC(C)(C)c1cc(O)ccc1O | inactive | – |
| CCOC(=O)Nc1cccc(OC(=O)Nc2ccccc2)c1 | inactive | – |
| Cl/C=C/Cl | inactive | – |
| CCN1CCC2(CC1)COc1cc3c(cc12)N(C(=O)c1ccc(-c2ccc(-c4nnc(C)o4)cc2C)cc1)CC3 | inactive | – |
| COC(=O)c1sccc1S(=O)(=O)NC(=O)Nc1nc(C)nc(OC)n1 | inactive | – |
| C=C(C)C(=O)[O][Sn]([CH2]CCC)([CH2]CCC)[CH2]CCC | inactive | – |
| Clc1ccc(C2(Cn3cncn3)CC(Br)CO2)c(Cl)c1 (stereo not given) | inactive | – |
| COP(=O)(OC)O/C(=C\Cl)c1cc(Cl)c(Cl)cc1Cl | inactive | – |
| CC1(C)Cc2cccc(O)c2O1 | inactive | – |
| OCc1ccco1 | inactive | – |
| C=CC(=O)OCCCCCC(C)C | inactive | – |

| SMILES | outcome | AC50 |
| --- | --- | --- |
| COP(=S)(OC)Oc1ccc(Sc2ccc(OP(=S)(OC)OC)cc2)cc1 | inactive | – |
| O=C1CCCN1 | inactive | – |
| O=S(=O)(c1ccc(Cl)cc1)c1ccc(Cl)cc1 | inactive | – |
| CC1(C)CCC(Cc2ccc(Cl)cc2)C1(O)Cn1cncn1 (stereo not given) | inactive | – |
| COc1ccc(C=O)cc1OC | inactive | – |
| c1cc[c]([Hg][c]2ccccc2)cc1 | inactive | – |
| O=C(OC1CCCCC1)c1ccccc1C(=O)OC1CCCCC1 | – | 23.9 µM (active) |
| CC(C)c1cccc(C(C)C)c1O | inactive | – |
| BrCCBr | inactive | – |
| Cn1sc(Cl)cc1=O | inactive | – |
| Cc1ccc(N)cc1Cl | inactive | – |
| NNC(=S)NN | inactive | – |
| O=C1C(Cl)=C(Cl)C(=O)c2ccccc21 | – | 11.9 µM (active) |
| O=[N+]([O-])c1ccc(O)c([N+](=O)[O-])c1 | inactive | – |
| Fc1ccc(C2(Cn3cncn3)OC2c2ccccc2Cl)cc1 (stereo not given) | – | 39.5 µM (active) |
| O=C(NCO)NCO | inactive | – |
| C1CCC(NC2CCCCC2)CC1 | inactive | – |
| CC(C)(OO)c1ccccc1 | inactive | – |
| CNC(=O)O/N=C/C(C)(C)S(C)=O (stereo not given) | inactive | – |
| CCC1(c2ccc(N)cc2)CCC(=O)NC1=O (stereo not given) | inactive | – |
